Hits are enriched below; roughly 1.7% of the tested compounds scored in any of these assays.
FGF22 binding – FGF22 (human) thermal shift binding; Q9HCT0; recombinant FGF22 thermal shift, SYPRO orange fluorescence; percent of sucrose octasulfate shift, DMSO zero; activity (Tm shift, normalised), % at 9.99 µM; 340,000 compounds, 1.5% hits;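 active = mean Tm shift, scaled 0 neutral to 100 positive control, at about 1.3% or above, every replicate too, limit read from the data; inconclusive = no clear call, values can overlap the other calls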
Target sequence (Q9HCT0 whole entry, looked up): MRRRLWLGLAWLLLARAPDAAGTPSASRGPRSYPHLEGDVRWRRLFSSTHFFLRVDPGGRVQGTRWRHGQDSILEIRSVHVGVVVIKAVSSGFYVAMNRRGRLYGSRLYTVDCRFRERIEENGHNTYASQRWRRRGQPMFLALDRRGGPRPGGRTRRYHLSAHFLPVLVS
CFTR F508del cor – CFTR F508del correction in bronchial cells; CFBE cells, YFP halide quenching; stimulated with forskolin plus potentiator P3; % fluorescence drop versus neutral controls; 350,000 compounds, 0.36% hits; AID 720511; activity (quench increase), % at 7.58 µM;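 active = mean added fluorescence quench of at least 8% versus neutral control, with both replicates also reaching 8%; inconclusive = only one of the mean or replicate conditions met; inactive = mean below 8% and not both replicates reaching 8%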;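 note: cells transiently co-express mutant CFTR-F508del with the halide-sensitive YFP; corrector assay measuring rescue of mutant channel to the surface after 24 h compound exposure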
Vif inh – blocks HIV Vif function | HEK293T cells, Vif self-association by quenched fluorescence, imaging, 24 h | inhibition, % at 7.49 µM | 340,000 compounds, 0.35% hits | AID 602346; in the data active = inhibition above about 50%, passing the limit was not always enough; inconclusive = no clear call, values can overlap the other calls; inactive = below about 31%
Each line names hits and unclear results; the compound was inactive in the other large screens.

Cc1noc(C)c1S(=O)(=O)Nc1ccc2c(c1)C(=O)N([C@H](C)CO)C[C@@H](C)[C@@H](CN(C)C(=O)CCCN(C)C)OCCCC[C@H](C)O2	none (no result: Vif inh)
COc1cc(/C=N/NC(=O)c2cccnc2)ccc1OCC(=O)Nc1ccc(C)cc1	FGF22 binding 44
Cc1ccc(S(=O)(=O)N(C)C[C@@H]2OCCCC[C@@H](C)Oc3ccc(NC(=O)Nc4ccccc4)cc3C(=O)N([C@H](C)CO)C[C@H]2C)cc1	none (no result: Vif inh)
CCC(=O)Nc1ccc2c(c1)OC[C@H](C)N(CC1CCCCC1)C[C@H](C)[C@@H](OC)CN(C)C2=O	none (no result: FGF22 binding, Vif inh)
C/C=C/c1ccc([C@H]2[C@@H](CNC(=O)CC3CC3)N(C(C)=O)[C@H]2CO)cc1	none (no result: FGF22 binding, Vif inh)
CCOc1ccc(C(CC(=O)O)NC(=O)c2sc3ccccc3c2Cl)cc1 (stereo not drawn)	none
O=C(COc1nncc2ccccc12)Nc1c(F)c(F)c(F)c(F)c1F	none
CC(c1ccon1)N(C)C(=O)CCc1nnc(C2(c3ccc(Cl)cc3)CCC2)o1 (stereo not drawn)	FGF22 binding 43.3
COc1cc(-c2noc(C)c2C#Cc2ccsc2)cc(OC)c1OC	CFTR F508del cor 11.4, Vif inh inconclusive
CNC(=O)C[C@@H]1CC[C@H]2[C@H](COc3ccc(NC(=O)c4ccc5c(c4)OCO5)cc3C(=O)N2C)O1	none (no result: Vif inh)
COc1ccccc1-c1ccc2c(c1)O[C@@H](CN(C)CC1CC1)[C@@H](C)CN([C@@H](C)CO)S2(=O)=O	none (no result: FGF22 binding, Vif inh)
CO[C@@H]1CN(C)C(=O)c2ccc(NS(C)(=O)=O)cc2OC[C@@H](C)N(Cc2ccccn2)C[C@H]1C	none (no result: FGF22 binding, Vif inh)
CCCC(=O)Nc1ccc2c(c1)C(=O)N(C)C[C@@H](OC)[C@H](C)CN(CCc1ccccc1)[C@@H](C)CO2	none (no result: Vif inh)
CN=C1S/C(=C\c2ccc(SC)cc2)C(=O)N1C	none
CC1CCCCC12NC(=O)N(CC(=O)Nc1nccs1)C2=O (stereo not drawn)	FGF22 binding 43
COc1cc(NC(=O)c2ccc([N+](=O)[O-])o2)ccc1NC(=O)c1ccco1	none
CNC(=O)C[C@H]1CC[C@H]2[C@H](COc3ccc(NC(=O)c4ccccc4OC)cc3C(=O)N2C)O1	none (no result: Vif inh)
FC(F)(F)c1nnc2ccc(Cl)nn12	none
O=C(Cc1nnc(NC(=O)c2ccccc2)s1)N/N=C/c1cccc(O)c1	none
CN(C)c1ccc(C=Cc2ccnc3ccccc23)cc1N	none (no result: Vif inh)
Clc1ccccc1OCc1nc(-c2ccncc2)no1	none (no result: FGF22 binding, CFTR F508del cor)
COCCCNC(=O)CN(CCc1ccccc1)S(=O)(=O)c1ccc(C)cc1	FGF22 binding 44
CC1CCCN(C(=S)SCC(=O)c2cc(Br)cc(Br)c2O)C1 (stereo not drawn)	none (no result: FGF22 binding)
Cc1noc(C)c1S(=O)(=O)Nc1ccc2c(c1)C(=O)N([C@H](C)CO)C[C@H](C)[C@H](CN(C)C(=O)Nc1ccc3c(c1)OCO3)OCCCC[C@H](C)O2	none (no result: Vif inh)
O=C(Nc1ccon1)c1cc(-c2ccccc2)nc2ccccc12	none (no result: FGF22 binding, CFTR F508del cor)
Cn1c(SCC(=O)c2ccc(F)cc2)nnc1-c1cnccn1	Vif inh 122 (no result: FGF22 binding, CFTR F508del cor)
CC(C)(C)N(Cc1ccccc1)C(=O)c1cc2ccccc2o1	CFTR F508del cor 10.0 (no result: FGF22 binding)
O=C1[C@@H]2[C@@H](CC(COc3ccccc3)=C([C@H](O)c3ccccc3)[C@@H]2CO)C(=O)N1Cc1ccccc1	none (no result: Vif inh)
C[C@@H]1CCCCO[C@@H](CN(C)S(=O)(=O)c2cccs2)[C@@H](C)CN([C@H](C)CO)C(=O)c2cc(NC(=O)c3ccccc3)ccc2O1	none (no result: Vif inh)
C[C@H](CO)N1C[C@H](C)[C@H](CN(C)C)Oc2ccc(NC(=O)c3ccncc3)cc2C1=O	none (no result: Vif inh)
O=C(N[C@@H]1CC[C@@H](CC(=O)N2CCC(Cc3ccccc3)CC2)O[C@H]1CO)c1cnccn1	none (no result: Vif inh)
COCC#Cc1cnc2c(c1)C(=O)N([C@@H](C)CO)C[C@H](C)[C@H](CN(C)C(=O)c1cccnc1)O2	none (no result: Vif inh)
NC(=O)c1nn(-c2ccc(Cl)cc2Cl)c(=O)cc1O	FGF22 binding 44
CCOc1[nH]n(-c2ccccc2)c(=O)c1C=NCC(=O)OC	FGF22 binding 43
O=C(CCc1nnc(C2(c3ccc(Cl)cc3)CCC2)o1)NC1CC1	FGF22 binding 43.6
CCS(=O)(=O)N[C@H]1C=C[C@@H](CC(=O)N2CCCCC2)O[C@@H]1CO	none (no result: Vif inh)
CCOC1=C2CN(S(=O)(=O)c3ccc(C)cc3)[C@H](c3ccccc3)C[C@@H]2N(S(=O)(=O)c2ccccc2)[C@H](c2ccccc2)C1	none
O=C(N/N=C\c1c(O)ccc2ccccc12)c1cncc(Br)c1	CFTR F508del cor 35
COCCNC(=O)COc1ncnc2scc(-c3ccc(F)cc3)c12	FGF22 binding 43.4
O=C(C[C@H]1CC[C@H]2[C@@H](COC[C@H](O)CN2Cc2cc(F)ccc2F)O1)NCc1ccc(F)cc1	none (no result: FGF22 binding, Vif inh)
O=C(Cn1nc(-c2ccccc2)ccc1=O)Nc1ccc(-n2cnnn2)cc1	none
O=C(CNC(=O)c1ccncc1)N/N=C/c1ccccn1	Vif inh 58.7
O=C(O)c1ccccc1OC(=O)C12CC3CC(CC(C3)C1)C2	FGF22 binding 43, Vif inh inconclusive
CCCNC(=O)[C@H]1[C@H](CO)[C@H]2Cn3c(ccc(-c4ccccc4)c3=O)[C@@H]1N2C(=O)Nc1ccccc1	none (no result: Vif inh)
O=C(C[C@@H]1CC[C@H](NC(=O)C2CCOCC2)[C@@H](CO)O1)NCc1ccncc1	none (no result: FGF22 binding, Vif inh)
CO[C@@H]1CN(C)C(=O)c2cc(NC(=O)C3CC3)ccc2OC[C@H](C)N(C(=O)C2CCCCC2)C[C@@H]1C	none (no result: Vif inh)
Cc1ccc(SCc2c(C(=O)N/N=C/c3ccc(C)o3)nnn2-c2nonc2N)cc1	none
CC(/C=N/NC(=O)Cn1cnc2ccccc21)=C\c1ccccc1	none
Cc1ccc(-c2cc(C(=O)NCc3ccccn3)c3ccccc3n2)cc1	Vif inh 59.3 (no result: FGF22 binding, CFTR F508del cor)
O=C(C[C@H]1CC[C@H]2[C@@H](COC[C@H](O)CN2C(=O)c2ccncc2)O1)NCc1cccc(F)c1	none (no result: Vif inh)
Cc1cccc(OCC(=O)Nc2ccc(C(=O)NCC(C)C)cc2)c1	FGF22 binding 44
CC(=O)Nc1ccc(NC(=O)Nc2cccc(C)c2C)cc1	none
CCN1CCN(C(=O)CSc2cc(=O)n(C)c3ccccc23)CC1	none
O=C(C[C@H]1C=C[C@H](NC(=O)Cc2cccnc2)[C@@H](CO)O1)Nc1ccccc1	none (no result: Vif inh)
O=C(CSCc1ccc(Cl)cc1)Nc1cc([N+](=O)[O-])ccc1O	none (no result: FGF22 binding)
Cc1ccc(S(=O)(=O)Nc2ccc3c(c2)CC(=O)N([C@H](C)CO)C[C@H](C)[C@@H](CN(C)C(=O)NC2CCCCC2)O3)cc1	none (no result: Vif inh)
O=C(N/N=C/c1cccs1)c1cc(-c2ccc3ccccc3c2)n[nH]1	none (no result: FGF22 binding, CFTR F508del cor)
O=C(Nc1cccc(-c2nc3ccccc3[nH]2)c1)c1cccc(NC(=O)c2ccco2)c1	Vif inh 72 (no result: FGF22 binding, CFTR F508del cor)
O=C(N[C@@H]1CC[C@@H](CCNC(=O)C2CCOCC2)O[C@@H]1CO)c1ccccn1	none (no result: Vif inh)
CC=Cc1ccc2n(c1=O)C[C@H]1[C@H](CO)[C@@H](C(=O)NCc3ccccc3)[C@@H]2N1C (mixture of isomers)	none (no result: FGF22 binding, Vif inh)
C[C@H]1CN([C@@H](C)CO)C(=O)c2cc(NS(=O)(=O)c3ccc(Cl)cc3)ccc2O[C@H]1CN(C)S(=O)(=O)c1cn(C)cn1	none (no result: Vif inh)
CCOC(=O)c1c(C)[nH]c(C)c1C(=O)COC(=O)C1CC(=O)N(CCc2ccccc2)C1 (stereo not drawn)	Vif inh 51
O=C(Nc1ccccc1N1CCOCC1)c1cc(-c2ccncc2)nc2ccccc12	none
Nc1nc(SCc2ccc(Br)cc2)c2ncn(C3OC(CO)C(O)C3O)c2n1 (stereo not drawn)	FGF22 binding 44.1
Cc1ccccc1S(=O)(=O)NC1OC(=O)C(Oc2ccccc2)=C1Br (stereo not drawn)	FGF22 binding 43.0

Screening results from PubChem BioAssay.
